Source: PubChem
The list is not random: actives were taken first. Their share in the collection is about 11%.
hNpr1 antagonist: Natriuretic polypeptide receptor (hNpr1) antagonism - Primary qHTS; Atrial natriuretic peptide receptor 1 (Homo sapiens), P16066; HEK293 hNpr1 GloSensor cGMP, ANP-stimulated luminescence; Potency, µM (highest dose often 46.3 µM), usual class: inhibitors; actives 1.6% (n = 76,000); calls by dose curve; also: nearly all actives have a fitted effect of over 60% in size
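HEK293 cells stably expressing human Npr1 and cGMP GloSensor pGS-40F, loaded 2 h with 2% GloSensor reagent, given compound 30 min at room temperature. Luminescence read before and 20 min after 0.1 nM hNppA.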
FLuc inh: Firefly luciferase inhibition profiling of diverse chemical library using quantitative high-throughput screening; Luciferin 4-monooxygenase (Photinus pyralis), P08659; purified P. pyralis luciferase, luminescence, biochemical; Potency, µM (series often up to 115 µM), usual class: inhibitors; actives 2.5% (n = 76,000); AID 1347043, 2019; also: nearly all actives have a fitted effect of over 65% in size
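FLuc 10nM, D-luciferin 10uM, ATP 10uM, Mg acetate 10mM, Tris acetate pH 7.5, Tween/BSA; cpd qHTS; enzyme added last; CCD luminescence.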
HEK293 tox: Cytotoxic Profiling in HEK 293 Cell Line of Diverse Libraries Using Quantitative High-Throughput Screening; HEK 293 viability, ATP luminescence (CellTiter-Glo), 48-72 h; Potency, µM (titrated, usually from 115 µM), hits mostly inhibitors; actives 6.6% (n = 94,000); also: nearly all actives have a fitted effect of over 60% in size
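Read-out: CellTiter-Glo ATP luminescence. Cells: HEK 293, 250 cells/well. Exposure: 48 or 72 hr, 37 degree Celsius.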
NIH3T3 tox: Cytotoxic Profiling in NIH 3T3 Cell Line of Diverse Libraries Using Quantitative High-Throughput Screening. NIH 3T3 viability, CellTiter-Glo ATP luminescence, 48-72 h. Potency, µM (series often up to 96.7 µM), actives largely listed as inhibitors. actives 4.3% (n = 94,000); also: nearly all actives have a fitted effect of over 55% in size
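NIH 3T3 cells at 400 cells/well received 23 nL of compound by pintool and were incubated 48 or 72 h at 37 °C. Viability was read as ATP-coupled CellTiter-Glo luminescence.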
Numbers stand for hits; n = inactive; u = inconclusive; x = no result shown; ! = not confirmed by another sample. Unless noted, calls follow the shape of the dose curve; as a rule, active = well fitted curve in the direction sought with a large enough effect; inconclusive = small, poorly fitted or top-dose-only effect, or another doubt; inactive = no such curve, though single readings can be large; an effect the other way counts as inactive or inconclusive.

SMILES | hNpr1 antagonist | FLuc inh | HEK293 tox | NIH3T3 tox
CCc1nc2c(NC(=O)Nc3cccc(C(=O)OC)c3)cccn2n1 | n | u | u | u
COc1ccc(-c2nnc3n2CCN(C(=O)NC2CCCC2)C3)cc1 | n | n | n | u
O=C(c1ccsc1)N1CCC(N2C(=O)C3(CCCCC3)C2c2ccncc2)CC1 (stereo not given) | x | x | n | n
COCCNC(=O)c1cn2cc(-c3ccc(C)cc3)sc2n1 | x | x | 100µM | u
COc1cccc(Nc2ncc3c(n2)C(C)(C(=O)NC2CCN(C)CC2)CC3)c1 (stereo not given) | n | n | 89µM | u
O=C(NCC1CC1)c1cc(-c2ccsc2)c2nncn2n1 | x | x | n | n
COc1ccc(CN2CC[C@H](c3nc4ccc(C)cc4[nH]3)C2)cc1 | n | n | 79µM | 79µM
CCOC(=O)N1CCC(c2noc3nc(C)cc(C(=O)NC)c23)C1 (stereo not given) | x | x | n | n
COc1ccc(-n2c(=O)c(C(=O)N3CCC(C#N)CC3)nc3cccnc32)cc1 | x | x | n | n
CCOCCNC(=O)CNC(=O)c1cccc(-c2cc(F)ccc2OC)c1 | x | x | n | n
O=C1Nc2ccccc2CN(Cc2ccccc2)C12CCNC2 (stereo not given) | x | x | u | 89µM
COc1ccccc1CN(Cc1ccccc1C)C(=O)[C@H]1CCC[C@H](O)C1 | n | n | 22.4µM | n
Cc1cccc(OC[C@H]2C[C@@H](N(C)C)[C@H](O)[C@@H]2O)n1 | n | n | n | n
COC1CN(c2cccc(F)c2)C12CCN(C(=O)CC1CCCCC1)CC2 (stereo not given) | n | n | 45µM | u
O=C(NCc1ccc(F)cc1)c1nc2sccn2c1-c1ccc(C(F)(F)F)cc1 | x | x | u | 14µM
CC1(C)[C@H]2CC[C@@H](CNC(=O)c3cccc(Cl)c3)[C@@H]1C2 | n | n | 79µM | u
CCc1cccc2c(C(CC(=O)NCc3ccco3)c3ccc(C)cc3)c[nH]c12 (stereo not given) | n | n | 35.5µM | u
COc1cccc(CN2CCC(Cc3ncc(C)n3Cc3ccccc3)C2)c1 (stereo not given) | n | n | 44.7µM | 35.5µM
CC(C)NC(=O)NCCNC(=O)c1cccc(-c2ccsc2)c1 | x | x | 100µM | u
COc1ccc(-c2noc([C@@H]3CCCN3C(=O)c3ccc(C)cc3)n2)cc1OC | n | n | u | n
COc1ncccc1-c1nccc2c(=O)cc(N3CCOCC3)oc12 | n | n | u | 50µM
CC(C)(C)C(=O)N1CCCC(C(=O)N2CCC(N3CCOC3=O)CC2)C1 (stereo not given) | x | x | n | n
O=C(OCc1ccccc1)N1CCOCC12CCN(Cc1cccs1)CC2 | n | n | u | 28.2µM
CC(C)[C@H](NC(=O)Cn1nc2c(cc1=O)CCCCC2)C(=O)O | n | 22.4µM | n | n
CN1c2cc(C(=O)Nc3ccc(C(N)=O)cc3)ccc2C(=O)N2CCCCC21 (stereo not given) | n | n | n | u
SMILES | hNpr1 antagonist | FLuc inh | HEK293 tox | NIH3T3 tox
Cc1oc2c(c1C(=O)N1CCN(C3CCCC3)CC1)CN(Cc1cccc(F)c1)CC2 | n | n | u | n
COc1ccc2nc([C@H]3CCN(C4CCCCC4)C3)[nH]c2c1 | u | 14µM | u | u
COc1ccccc1CC(=O)Nc1ccc2c(N3CCCCC3)ncnc2c1 | u | n | 25µM | u
COc1cccc(CN2C[C@@H](CO)[C@H](NC(=O)c3ccccc3)C2)c1 | n | n | 35µM | u
O=C1NC2(Cc3ccccc31)CN(CC1CCNC1)C2 (stereo not given) | x | x | n | n
O=C(CC1CCCN(c2cnn(CC3CC3)c(=O)c2)C1)Nc1cccc(F)c1 (stereo not given) | n | n | u | 22µM
CC(C)(C)c1nnc(NC(=O)NCc2ccncc2)s1 | n | n | n | u
O=C(c1ccc(F)c(Cl)c1)N1CCC2(CC1)CN(c1ccccc1)C2=O | n | n | 89.1µM | 39.8µM
Cc1ccc(C2c3cc(OCc4nc(C(=O)N5CCCC5)co4)ccc3CCN2C(=O)C2CC2)cc1 (stereo not given) | n | n | 40µM | u
O=C(c1cn2cc(-c3ccccc3)sc2n1)N1CCCCC1 | x | x | u | n
